From PubChem BioAssay (NCI)
Several values for one entry are separate records, joined by “and”; a condition that tells them apart may be missing. Identical values can stand only once. The panel holds about 79,000 compounds, 15% with a hit somewhere; the sample as a whole holds those more often. Some compounds were tested as several samples or in several runs, with calls that do not always agree. Activity calls are given as the source filed them. Rule as the data show it: active = growth inhibition above about 70%; inactive = the rest.

Tests used:
[1] = NCI Yeast Anticancer Drug Screen. Data for the rad50 strain (AID 155);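 also: 0% = growth of vehicle-only cultures of the same strain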; conditions: S. cerevisiae rad50 strain growth inhibition, stronger effect = higher value
Outline: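 A DNA repair-deficient yeast mutant serves as the test organism; compound-induced growth inhibition is calculated against vehicle-treated cells.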

[2] = NCI Yeast Anticancer Drug Screen. Data for the mec2-1 strain (AID 157); conditions: S. cerevisiae mec2-1 strain, stronger effect = higher value
Outline: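 Vehicle-treated cultures served as reference for growth inhibition of compound-exposed mec2-1 yeast.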

[3] = NCI Yeast Anticancer Drug Screen. Data for the sgs1 mgt1 strain (AID 161);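 also: 0% = growth of cultures given vehicle only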; conditions: S. cerevisiae sgs1 mgt1 strain, stronger effect = higher value
Outline: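 Inhibition of yeast growth, normalised to vehicle-treated controls, is reported for a strain bearing genetic alterations in DNA damage repair.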

[4] = NCI Yeast Anticancer Drug Screen. Data for the cln2 rad14 strain (AID 165);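 also: 0% = growth equal to vehicle treated cultures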; conditions: S. cerevisiae cln2 rad14 strain, stronger effect = higher value
Outline: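 Each compound was tested on cln2 rad14 yeast. Inhibition of growth was calculated against vehicle-exposed controls.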

[5] = NCI Yeast Anticancer Drug Screen. Data for the bub3 strain (AID 167); conditions: S. cerevisiae bub3 mutant strain, stronger effect = higher value
Outline: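 Inhibition values come from growth of compound-treated mutant yeast normalised to vehicle-treated controls.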

[6] = NCI Yeast Anticancer Drug Screen. Data for the mlh1 rad18 strain (AID 175); conditions: S. cerevisiae mlh1 rad18 strain growth inhibition, stronger effect = higher value
Outline: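 Vehicle-treated cultures served as the reference for growth inhibition in a yeast strain carrying DNA damage repair alterations exposed to each compound.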

[7] = at 5.0 µM (retest, dose inferred, filed as 0.5)
[8] = at 50.0 µM (retest, dose inferred, filed as 5.0)

SMILES | growth inhibition [1, 7] | growth inhibition [1, 8] | growth inhibition ([1]; at 50.0 µM) | growth inhibition [2, 7] | growth inhibition [2, 8] | growth inhibition ([2]; at 50.0 µM) | growth inhibition [3, 7] | growth inhibition [3, 8] | growth inhibition ([3]; at 50.0 µM) | growth inhibition [4, 7] | growth inhibition [4, 8] | growth inhibition ([4]; at 50.0 µM) | growth inhibition [5, 7] | growth inhibition [5, 8] | growth inhibition ([5]; at 50.0 µM) | growth inhibition [6, 7] | growth inhibition [6, 8] | growth inhibition ([6]; at 50.0 µM)
CN(/N=C/c1ccc(Cl)cc1)P(=O)(N1CC1)N1CC1 | 24% (inactive) | 28% (inactive) | -15.7% (inactive) | 14% (inactive) | 17% (inactive) | -12.2% (inactive) | 18% (inactive) | 24% (inactive) | -3.4% (inactive) | 31% (inactive) | 20% (inactive) | 11.7% (inactive) | 18% (inactive) | 18% (inactive) | -0.25% (inactive) | 23% (inactive) | 28% (inactive) | 0.65% (inactive)
CN1CCN(c2ccc([N+](=O)[O-])c3no[n+]([O-])c23)CC1 | 96% (active) and 97% (active) | 99% (active) | 99.2% (active) and 89.8% (active) | 52% (inactive) and 81% (active) | 99% (active) | 97.5% (active) and 93% (active) | 82% (active) and 93% (active) | 99% (active) | 98.8% (active) and 91.3% (active) | 72% (active) and 46% (inactive) | 97% (active) and 98% (active) | 92.7% (active) and 84.6% (active) | 45% (inactive) and 65% (inactive) | 99% (active) and 97% (active) | 98.2% (active) and 91.5% (active) | 94% (active) and 97% (active) | 99% (active) | 94.2% (active) and 90.2% (active)
OC(c1ccc(Cl)cc1)C(Cl)(Cl)Cl (centres undefined) | 6% (inactive) | 98% (active) | 97.6% (active) | 0% (inactive) | 98% (active) | 96.8% (active) | -1% (inactive) | 35% (inactive) | 81.2% (active) | 1% (inactive) | 96% (active) | 77.8% (active) | -8% (inactive) | 99% (active) | 95.3% (active) | 3% (inactive) | 97% (active) | 97.5% (active)
Oc1ccc(Br)cc1C1N(Cc2ccc(N(CCCl)CCCl)cc2Cl)CCCN1Cc1ccc(N(CCCl)CCCl)cc1Cl | 69% (inactive) | 98% (active) | 10.7% (inactive) | 47% (inactive) | 99% (active) | 63% (inactive) | 54% (inactive) | 99% (active) | 23.7% (inactive) | 70% (active) | 98% (active) | 8.95% (inactive) | 84% (active) | 99% (active) | 52% (inactive) | 98% (active) | 98% (active) | 46.5% (inactive)
CCCOc1ccc(/C=C/[N+](=O)[O-])cc1N | 58% (inactive) | 99% (active) | 99.2% (active) | 52% (inactive) | 99% (active) | 99.5% (active) | 78% (active) | -8% (inactive) | 99.5% (active) | 17% (inactive) | 99% (active) | 98.9% (active) | 34% (inactive) | 99% (active) | 99.5% (active) | 49% (inactive) | 99% (active) | 99.3% (active)
CCC1CC2CCC(O2)C(C)C(=O)OC(C)CC2CCC(O2)C(C)C(=O)OC(CC)CC2CCC(O2)C(C)C(=O)OC(C)CC2CCC(O2)C(C)C(=O)O1 (centres undefined) | -7% (inactive) | 71% (active) | 82.3% (active) | 23% (inactive) | 88% (active) | 84.5% (active) | -1% (inactive) | 74% (active) | 80.7% (active) | 25% (inactive) | 79% (active) | 66.2% (inactive) | -4% (inactive) | 79% (active) | 79.2% (active) | -15% (inactive) | 85% (active) | 73.2% (active)
CC1CN1C1=C(F)C(=O)C(N2CC2C)=C(F)C1=O (centres undefined) | 98% (active) | 99% (active) | 90.8% (active) | 100% (active) | 99% (active) | 94% (active) | 99% (active) | 99% (active) | 91% (active) | 99% (active) | 99% (active) | 91% (active) | 99% (active) | 99% (active) | 92.5% (active) | 99% (active) | 99% (active) | 91.5% (active)
CC1([CH2][Hg][I])CS(=O)(=O)CC(C)([CH2][Hg][I])O1 (centres undefined) | 99% (active) | 98% (active) | 95.7% (active) | 100% (active) | 99% (active) | 98% (active) | 100% (active) | 99% (active) | 97.3% (active) | 99% (active) | 98% (active) | 96% (active) | 100% (active) | 99% (active) | 97.8% (active) | 99% (active) | 98% (active) | 96.2% (active)
